Source: PubChem BioAssay (NCATS)
Inconclusive results are not listed. A call without a number means that no potency is given here. The source made the active and inactive calls. Calls follow the shape of the dose curve; as a rule, active = well fitted curve in the direction sought with a large enough effect; inconclusive = small, poorly fitted or top-dose-only effect, or another doubt; inactive = no such curve, though single readings can be large; an effect the other way counts as inactive or inconclusive.

Legend:
[1] = target: Tyrosine-protein kinase Yes (Homo sapiens) (UniProt P07947); assay: qHTS for small molecule inhibitors of Yes1 kinase: Primary Screen (AID 686947); details: Yes1 kinase biochemical qHTS inhibition; series mostly up to 76.9 µM; also: nearly all actives have a fitted effect of over 60% in size; also: potency is read from the fitted curve at half-maximal effect
Procedure, shortened: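 ADP-Glo luminescence readout; final 4 nM Yes1, 0.1 mM ATP, 0.3 mg/mL poly(E4Y), Tris pH 7.5, MgCl2, DTT, Brij-35. 20 min compound preincubation, 60 min reaction at RT. Normalized to DMSO wells with and without enzyme.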

[2] = qHTS for small molecule inhibitors of Yes1 kinase: Counter Assay (AID 686950); details: series mostly up to 76.9 µM;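 also: no kinase present so only ADP-Glo detection of a fixed ADP amount is tested; luminescence from ADP-Glo reporting ADP in a fixed ATP and ADP mixture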
Procedure, shortened: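 Enzyme-free ADP-Glo interference check: compounds were preincubated 20 min in buffer, then an ATP/ADP mix (0.08 mM ATP, 0.02 mM ADP final) was added for 60 min at room temperature before two-step ADP-Glo luminescence detection.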

Chain of Tyrosine-protein kinase Yes (Homo sapiens) (P07947 whole entry, looked up): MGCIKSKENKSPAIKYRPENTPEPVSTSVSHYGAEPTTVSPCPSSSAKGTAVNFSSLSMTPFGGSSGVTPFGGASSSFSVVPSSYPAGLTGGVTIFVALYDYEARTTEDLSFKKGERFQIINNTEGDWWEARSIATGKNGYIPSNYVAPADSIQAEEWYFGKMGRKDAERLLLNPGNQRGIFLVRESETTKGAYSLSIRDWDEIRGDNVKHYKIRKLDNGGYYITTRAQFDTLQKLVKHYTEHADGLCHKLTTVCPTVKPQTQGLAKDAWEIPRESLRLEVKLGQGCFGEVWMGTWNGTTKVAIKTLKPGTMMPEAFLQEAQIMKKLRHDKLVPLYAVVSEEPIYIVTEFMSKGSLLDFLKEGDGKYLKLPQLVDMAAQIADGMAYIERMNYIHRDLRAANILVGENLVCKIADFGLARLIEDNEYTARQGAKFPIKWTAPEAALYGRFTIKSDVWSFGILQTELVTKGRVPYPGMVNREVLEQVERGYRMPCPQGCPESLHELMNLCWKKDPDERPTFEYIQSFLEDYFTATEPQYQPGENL

| SMILES | Potency [1] | outcome [2] |
| --- | --- | --- |
| CC(Oc1cc(-n2cnc3ccc(OC4CCN(C)CC4)cc32)sc1C(N)=O)c1ccccc1Cl (stereo unspecified) | 5820 nM (active) | inactive |
| CN1CCC(n2cnc(-c3ccc(F)cc3)c2-c2ccnc(NCCO)n2)CC1 | inactive | inactive |
| NS(=O)(=O)c1ccc(N=Nc2c(O)[nH]c3ccc(Cl)cc23)cc1 | 36800 nM (active) | inactive |
| Cc1ccc(C(=O)NC(C)C)cc1-c1ccc(C(=O)NCC2CC2)cc1 | inactive | inactive |
| COc1cc(Nc2ncc3c(C)nc(-c4cccc(C(F)(F)F)c4)n3n2)cc(OC)c1OC | 582 nM (active) | inactive |
| CN(c1ccc(NC(=O)Nc2c(Cl)cccc2Cl)cc1)c1ccnc(Nc2cccc(CS(C)(=O)=O)c2)n1 | 1460 nM (active) | inactive |
| COC(=O)c1cncc(C=Cc2c(C)cc(O)cc2C)c1 | 1300 nM (active) | inactive |
| c1ccc(-c2nc3n(c2-c2ccc4c(c2)OCO4)CCC3)nc1 | inactive | inactive |
| Cc1cc(Cl)cc2c(N=Nc3ccc(S(N)(=O)=O)cc3)c(O)[nH]c12 | 10400 nM (active) | inactive |
| COc1cc2ncnc(Nc3ccc4c(cnn4Cc4ccccc4)c3)c2cc1OC | 32.8 nM (active) | inactive |
| COc1cccc(-n2ncc3c(NN=Cc4ccc(C(=O)NCCN(C)C)cc4)ncnc32)c1 | 20.7 nM (active) | inactive |
| NC(=O)c1cc(-c2ccc(F)cc2)cc(-c2ccncc2)c1N | inactive | inactive |
| CCN(CC)S(=O)(=O)c1ccc(OC)c(Nc2ncc(-c3ccccc3)o2)c1 | 654 nM (active) | inactive |
| COc1cc(Nc2ncc(-c3ccccc3)o2)cc(OC)c1 | 1460 nM (active) | inactive |
| COc1ccccc1Nc1ncc(-c2ccccc2)o1 | 9230 nM (active) | inactive |
| CCS(=O)(=O)c1ccc(OC)c(Nc2ncc(-c3cccc(-c4ccccc4F)c3)o2)c1 | 463 nM (active) | inactive |
| Cc1nnc(-c2cccc(-c3ccc(C(=O)NCC4CC4)cc3)c2)o1 | inactive | inactive |
| CNC(=O)c1cncc(C=Cc2c(Cl)cccc2Cl)c1 | 823 nM (active) | inactive |
| O=C(NCC1CC1)c1ccc(-c2cccc(C(=O)NC3CC3)c2)cc1 | inactive | inactive |

| SMILES | Potency [1] | outcome [2] |
| --- | --- | --- |
| CS(=O)(=O)Nc1ccc(-c2cc(-c3ccccc3)cc(C(N)=O)c2N)cc1 | 13000 nM (active) | inactive |
| NC(=O)c1cccc(Nc2nccc(Nc3cccc4[nH]ncc34)n2)c1 | 29.2 nM (active) | inactive |
| CC1=C(C(=O)Nc2ccc3[nH]ncc3c2)C(c2ccc(F)cc2)NC(=O)N1 (stereo unspecified) | 26000 nM (active) | inactive |
| COc1cc2c(cc1Nc1nc(N3CCc4ccccc43)c3cc[nH]c3n1)N(C(=O)CN(C)C)CC2 | inactive | inactive |
| O=C(OC1CNC(C#Cc2cc3ncnc(Nc4ccc(OCc5cccc(F)c5)c(Cl)c4)c3s2)C1)N1CCOCC1 (stereo unspecified) | 6540 nM (active) | inactive |
| CCn1c(-c2nonc2N)nc2cncc(C(=O)N3CCC(N)C3)c21 (stereo unspecified) | inactive | inactive |
| Nc1nc(-c2ccc(F)cc2)c(-c2ccc3ncccc3n2)s1 | 463 nM (active) | inactive |
| N#Cc1c(NC(=O)c2ccccc2F)sc2c1CCCC2 | inactive | inactive |
| c1ccc(Oc2ccc(Nc3ncc(-c4ccccc4)o3)cc2)cc1 | inactive | inactive |
| COc1cccc(-n2ncc3c(NN=Cc4ccncc4)ncnc32)c1 | 92.3 nM (active) | inactive |
| O=C1NC(=O)C(c2ccc(Cl)cc2)=C1Nc1ccc(Cl)c(C(=O)O)c1 | inactive | inactive |
| O=C1NC(=O)C(N2CCc3ccccc32)=C1c1ccc(Cl)cc1 | inactive | inactive |
| Cc1ccc(C(=O)NC2CC2)cc1-c1ccc2[nH]ncc2c1 | inactive | inactive |
| Cc1ccc(Nc2ccnc(Nc3cccc(C(N)=O)c3)n2)cc1O | 29.2 nM (active) | inactive |
| CC(C)c1ccc(Nc2nccc(-c3cnn4ncccc34)n2)cc1 | 26000 nM (active) | inactive |
| CCS(=O)(=O)c1ccc(OC)c(Nc2ncc(-c3cccc(F)c3)o2)c1 | 146 nM (active) | inactive |
| COc1ccc(-c2nn3ncccc3c2-c2ccnc(Nc3ccc4c(c3)OCCO4)n2)cc1 | 29.2 nM (active) | inactive |
| COc1c(C(N)=O)cc(-c2ccc(Cl)cc2)cc1-c1ccc(S(N)(=O)=O)cc1 | 10400 nM (active) | inactive |
| COc1ccc(-c2ccc3c(NC(=O)C4CC4)n[nH]c3n2)cc1 | 6540 nM (active) | inactive |
